# According to PubChem BioAssay (EPA / NIEHS):
# Results filed as inconclusive are left out. The source made the active and inactive calls. The calls were made as follows, unless noted: active = hit-call score of the fitted dose curve at least 0.9, where 1 is the maximum; inactive = score below 0.9.
# Legend:
# [1] = ATG_M_06_TRANS: Attagene TRANS-FACTORIAL HepG2 Assay for M06 Transcription Factor (Internal Marker) (AID 2282983; active = hit-call score of the fitted dose curve at least 0.9, where 1 is the maximum;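 also: reporter transcript level by RT-PCR then capillary electrophoresis fluorescence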); conditions: HepG2 Attagene TRANS M06 internal marker reporter
# Summary of the method: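 HepG2 cells transiently transfected with multiplexed GAL4-UAS reporter transcription units; after 24 h compound exposure, reporter mRNA measured by RT-PCR, FAM-labelled primer extension, HpaI digestion and capillary electrophoresis. Gain-of-signal fitted versus DMSO baseline; background control readout.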
# [2] = ATG_M_32_TRANS: Attagene TRANS-FACTORIAL HepG2 Assay for M32 Transcription Factor (Internal Marker) (AID 2282984; active = hit-call score of the fitted dose curve at least 0.9, where 1 is the maximum); conditions: HepG2 Attagene TRANS M32 internal marker reporter
# Summary of the method: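 HepG2 cells transiently transfected with GAL4-UAS reporter units, dosed for 24 hours. Reporter mRNA quantified by RT-PCR, 6-FAM labelling, HpaI digestion and capillary electrophoresis; internal-marker signal fitted upward relative to DMSO.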
# [3] = molecular target: Nuclear receptor subfamily 4 group A member 2 (Homo sapiens) (UniProt P43354); experiment: ATG_NURR1_TRANS: Attagene TRANS-FACTORIAL HepG2 Assay for human Nuclear Receptor Related Protein 1 (NURR1) (AID 2282985; active = hit-call score of the fitted dose curve at least 0.9, where 1 is the maximum); conditions: HepG2 Attagene TRANS reporter, mRNA readout
# Summary of the method: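 HepG2 cells transiently transfected with NURR1-Gal4 chimera and GAL4-UAS reporter units; after 24 hr compound exposure, reporter mRNA quantified by RT-PCR and capillary electrophoresis; gain of signal fitted against DMSO.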
# [4] = molecular target: Nuclear respiratory factor 1 (Homo sapiens) (UniProt Q16656); experiment: ATG_NRF1_CIS: Attagene CIS-FACTORIAL HepG2 Assay for human Nuclear Respiratory Factor 1 (NRF1) Orphan Gene (AID 2282987); conditions: HepG2 NRF1 cis-element reporter, Attagene multiplex; actives raise or lower the signal
# Summary of the method: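 Cells (HepG2, transient MRTU transfection) are exposed to compound for 24 h, then RNA isolated and reporter mRNA amplified and fluorescently labelled. Fragments are separated by capillary electrophoresis; signal change is fitted bidirectionally relative to DMSO.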
# [5] = ATG_NFI_CIS: Attagene CIS-FACTORIAL HepG2 Assay for human Nuclear Factor I (NFI) (AID 2282989); conditions: HepG2 cis-regulatory reporter, NFI response element transcription; actives raise or lower the signal
# Summary of the method: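 Multiplexed cis-reporter system in human HepG2 cells reports native TF activity as reporter mRNA induction 24 h post-dose. Fragments labelled with 6-FAM, HpaI-digested and resolved by capillary electrophoresis; activity fitted both directions versus DMSO.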
# [6] = molecular target: Myc proto-oncogene protein (Homo sapiens) (UniProt P01106); experiment: ATG_Myc_CIS: Attagene CIS-FACTORIAL HepG2 Assay for human Myelocytomatosis (Myc) Proto-Oncogene Transcription Factor (AID 2282990); conditions: HepG2, Attagene cis-reporter transcription factor activity; actives raise or lower the signal
# Summary of the method: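 Fluorescence intensity of reporter-specific cDNA fragments, separated by capillary electrophoresis, gives the signal. Transfected HepG2 cells carrying cis-promoter reporter constructs are incubated with compound for 24 h; DMSO serves as baseline.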
# [7] = ATG_NRF2_ARE_CIS: Attagene CIS-FACTORIAL HepG2 Assay for human Nuclear Factor Erythroid 2 Related Factor 2 (NFR2) response to Antioxidant Response Elements (ARE) (AID 2282992); conditions: HepG2 Attagene ARE/NRF2 reporter, transcription factor activity; actives raise or lower the signal;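 as to AC50: reporter mRNA level measured by RT-PCR and capillary electrophoresis fluorescence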
# Summary of the method: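 Cis-factorial assay: transfected HepG2 reporter library, 24 h dosing, mRNA readout via RT-PCR/CE; DMSO-referenced bidirectional analysis.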
# [8] = ATG_Oct_MLP_CIS: Attagene CIS-FACTORIAL HepG2 Assay for human Octamer-Binding Transcription Factor (Oct) (AID 2282993); conditions: HepG2 Attagene cis-factorial Oct reporter, mRNA; actives raise or lower the signal
# Summary of the method: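 After 24 h compound exposure, transfected HepG2 cells were lysed for total RNA; reporter-specific cDNA was PCR-amplified, fluorescently labelled and sized by capillary electrophoresis. Bidirectional curve fitting used DMSO as baseline.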
# [9] = molecular target: Cellular tumor antigen p53 (Homo sapiens) (UniProt P04637); experiment: ATG_p53_CIS: Attagene CIS-FACTORIAL HepG2 Assay for human p53 Transcription Factor (AID 2282994); conditions: HepG2 p53 cis-element reporter, Attagene mRNA; actives raise or lower the signal
# Summary of the method: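 Using HepG2 hepatoma cells carrying cis-acting multiplexed reporters, mRNA induction is detected after a 24 h exposure. Gain- and loss-of-signal responses are fitted relative to DMSO-treated cells.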
# [10] = BSK_3C_TissueFactor: BioMAP Diversity Plus: 3C Assay for Tissue Factor Biomarker Activity (AID 2282997); conditions: BioMAP 3C HUVEC, tissue factor biomarker readout; actives raise or lower the signal
# Summary of the method: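 Primary human umbilical vein endothelial cells in the 3C system were exposed to test chemical for 24 h, then Tissue Factor measured by ELISA. Activity was fitted bidirectionally against DMSO as negative control and baseline.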
# [11] = BSK_3C_uPAR: BioMAP Diversity Plus: 3C Assay for Urokinase-type plasminogen activator receptor (uPAR) Biomarker Activity (AID 2282998); conditions: BioMAP 3C HUVEC, uPAR biomarker ELISA; actives raise or lower the signal
# Summary of the method: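 Values derive from bidirectional curve fitting relative to DMSO, which served as baseline of activity. uPAR was measured by ELISA in human umbilical vein endothelial primary cultures 24 h after compound addition.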
# [12] = BSK_3C_VCAM1: BioMAP Diversity Plus: 3C Assay for Vascular cell adhesion molecule 1 (VCAM1) Biomarker Activity (AID 2282999); conditions: BioMAP 3C HUVEC, VCAM1 ELISA, cytokine-stimulated; actives raise or lower the signal
# Summary of the method: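 Human umbilical vein endothelial cells (3C system), biomarker read by ELISA 24 h after dosing; bidirectional fit against DMSO baseline. Cytotoxicity tracked by SRB total-protein staining in parallel cultures at biomarker time.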
# [13] = BSK_4H_Eotaxin3: BioMAP Diversity Plus: 4H Assay for Eotaxin 3 Biomarker Activity (AID 2283000); conditions: primary human endothelial cells (HUVEC); actives raise or lower the signal;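 as to outcome: CCL26 protein level quantified by ELISA in parallel with SRB cytotoxicity check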
# Summary of the method: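 HUVEC, 24 h post-dose, ELISA for Eotaxin-3/CCL26. Gain or loss of signal fitted bidirectionally vs DMSO baseline.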
# [14] = molecular target: human Peroxisome Proliferator-activated Receptor alpha (PPARa), PPARA (gene 5465) (UniProt Q07869); experiment: ATG_PPARa_TRANS: Attagene TRANS-FACTORIAL HepG2 Assay for human Peroxisome Proliferator-activated Receptor alpha (PPARa) (AID 2283001; active = hit-call score of the fitted dose curve at least 0.9, where 1 is the maximum)
# Summary of the method: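 HepG2 cells transiently transfected with multiplexed GAL4-UAS reporters driven by exogenous chimeric NR-Gal4 proteins; reporter mRNA measured after 24 h dosing. Read-out by RT-PCR, 6-FAM labelling, HpaI digestion and capillary electrophoresis; gain of signal versus DMSO.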
# [15] = molecular target: human Peroxisome Proliferator-activated Receptor delta (PPARd), PPARD (gene 5467) (UniProt Q03181); experiment: ATG_PPARd_TRANS: Attagene TRANS-FACTORIAL HepG2 Assay for human Peroxisome Proliferator-activated Receptor delta (PPARd) (AID 2283002; active = hit-call score of the fitted dose curve at least 0.9, where 1 is the maximum)
# Summary of the method: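 Fluorescence from capillary electrophoresis of labelled RT-PCR reporter fragments gives the signal; DMSO sets baseline. Cells: HepG2 transiently carrying GAL4-UAS reporter units plus chimeric nuclear receptor-Gal4 proteins, exposed to chemicals for 24 h.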
# [16] = ATG_NF_kB_CIS: Attagene CIS-FACTORIAL HepG2 Assay for human Nuclear Factor Kappa B (NF-kB) (AID 2282991); conditions: HepG2 Attagene cis-factorial NF-kB reporter mRNA; actives raise or lower the signal
# Summary of the method: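 Measures mRNA induction of an NF-kB-responsive cis-element reporter in HepG2 cells transfected with multiple reporter units, sampled 24 h post-dosing; quantified by fluorescence after RT-PCR and capillary electrophoresis, fitted for activation or inhibition against DMSO.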
# [17] = molecular target: Transcriptional activator Myb (Homo sapiens) (UniProt P10242); experiment: ATG_Myb_CIS: Attagene CIS-FACTORIAL HepG2 Assay for human Myeloblastosis (Myb) Proto-Oncogene Transcription Factor (AID 2282986); conditions: HepG2 Attagene CIS-FACTORIAL Myb reporter transcription; actives raise or lower the signal
# Summary of the method: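 Transiently transfected HepG2 cells, treated 24 h. Reporter mRNA quantified by RT-PCR/capillary electrophoresis; bidirectional fit relative to DMSO.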
# [18] = molecular target: Hepatocyte nuclear factor 4-alpha (Homo sapiens) (UniProt P41235); experiment: ATG_HNF4a_TRANS: Attagene TRANS-FACTORIAL HepG2 Assay for human Hepatocyte Nuclear Factor 4 alpha (HNF4a) (AID 2282982; active = hit-call score of the fitted dose curve at least 0.9, where 1 is the maximum); conditions: HepG2 HNF4a transactivation reporter, mRNA readout
# Summary of the method: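 HepG2 cells transiently transfected with HNF4a-Gal4 chimera and GAL4-UAS reporter units, dosed for 24 h. Reporter mRNA measured by RT-PCR, fluorescent primer extension and capillary electrophoresis; gain-of-signal fitted relative to DMSO.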
# Chain of Myc proto-oncogene protein (Homo sapiens) (P01106 whole entry, looked up, the tested form may be a part): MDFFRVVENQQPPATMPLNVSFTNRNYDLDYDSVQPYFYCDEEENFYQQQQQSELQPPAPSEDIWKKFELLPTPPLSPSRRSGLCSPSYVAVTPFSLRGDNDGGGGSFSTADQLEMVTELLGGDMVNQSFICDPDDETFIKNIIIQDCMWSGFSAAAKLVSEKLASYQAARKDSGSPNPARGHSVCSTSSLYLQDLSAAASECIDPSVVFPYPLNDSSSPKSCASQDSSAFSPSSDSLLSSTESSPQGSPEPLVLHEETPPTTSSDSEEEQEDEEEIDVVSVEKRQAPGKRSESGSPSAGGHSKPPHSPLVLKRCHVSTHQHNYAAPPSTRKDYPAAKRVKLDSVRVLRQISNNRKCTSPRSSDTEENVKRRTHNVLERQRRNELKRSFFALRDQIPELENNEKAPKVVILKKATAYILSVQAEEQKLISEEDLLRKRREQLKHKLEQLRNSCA
# Chain of Cellular tumor antigen p53 (Homo sapiens) (P04637 whole entry, looked up): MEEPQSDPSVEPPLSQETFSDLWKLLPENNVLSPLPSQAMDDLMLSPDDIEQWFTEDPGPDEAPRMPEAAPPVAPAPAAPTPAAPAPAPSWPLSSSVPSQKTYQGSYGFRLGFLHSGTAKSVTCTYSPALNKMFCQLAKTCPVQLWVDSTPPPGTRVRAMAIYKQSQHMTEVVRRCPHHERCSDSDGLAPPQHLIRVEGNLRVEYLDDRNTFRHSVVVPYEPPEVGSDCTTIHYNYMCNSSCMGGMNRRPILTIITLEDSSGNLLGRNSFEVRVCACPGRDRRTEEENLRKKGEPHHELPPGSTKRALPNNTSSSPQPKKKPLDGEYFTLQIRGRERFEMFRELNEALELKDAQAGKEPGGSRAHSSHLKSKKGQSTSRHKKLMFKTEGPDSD
# Chain of human Peroxisome Proliferator-activated Receptor delta (PPARd), PPARD (gene 5467) (Q03181 whole entry, looked up, the tested form may be a part): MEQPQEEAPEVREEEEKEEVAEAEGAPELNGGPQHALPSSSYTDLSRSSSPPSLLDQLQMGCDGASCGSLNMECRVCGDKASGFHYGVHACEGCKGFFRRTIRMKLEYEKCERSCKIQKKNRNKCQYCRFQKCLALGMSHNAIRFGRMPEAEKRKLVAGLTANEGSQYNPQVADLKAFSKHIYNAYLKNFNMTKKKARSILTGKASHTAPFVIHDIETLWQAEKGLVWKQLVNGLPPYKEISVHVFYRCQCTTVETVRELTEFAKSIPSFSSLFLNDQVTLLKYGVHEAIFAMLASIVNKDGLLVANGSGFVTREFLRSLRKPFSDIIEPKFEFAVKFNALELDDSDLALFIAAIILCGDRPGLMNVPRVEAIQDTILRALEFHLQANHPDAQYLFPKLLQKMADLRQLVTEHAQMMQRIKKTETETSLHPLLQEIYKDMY
# Chain of Nuclear receptor subfamily 4 group A member 2 (Homo sapiens) (P43354 whole entry, looked up, the tested form may be a part): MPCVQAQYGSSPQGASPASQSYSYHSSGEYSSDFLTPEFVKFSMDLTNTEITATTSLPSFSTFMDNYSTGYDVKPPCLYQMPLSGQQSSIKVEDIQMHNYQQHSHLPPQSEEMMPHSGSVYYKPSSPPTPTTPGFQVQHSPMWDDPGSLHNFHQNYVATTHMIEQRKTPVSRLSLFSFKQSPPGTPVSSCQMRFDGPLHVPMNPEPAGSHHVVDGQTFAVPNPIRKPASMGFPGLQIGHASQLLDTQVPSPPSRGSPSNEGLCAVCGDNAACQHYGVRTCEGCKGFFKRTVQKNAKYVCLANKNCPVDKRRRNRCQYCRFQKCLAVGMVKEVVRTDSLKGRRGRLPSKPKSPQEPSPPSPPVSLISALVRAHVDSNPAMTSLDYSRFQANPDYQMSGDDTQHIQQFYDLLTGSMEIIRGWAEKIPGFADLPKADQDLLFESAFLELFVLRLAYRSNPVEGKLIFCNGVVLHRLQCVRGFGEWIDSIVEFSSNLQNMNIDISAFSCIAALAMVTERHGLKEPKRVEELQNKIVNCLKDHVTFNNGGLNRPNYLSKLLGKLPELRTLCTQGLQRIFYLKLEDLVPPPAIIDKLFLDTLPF
# Chain of Nuclear respiratory factor 1 (Homo sapiens) (Q16656 whole entry, looked up, the tested form may be a part): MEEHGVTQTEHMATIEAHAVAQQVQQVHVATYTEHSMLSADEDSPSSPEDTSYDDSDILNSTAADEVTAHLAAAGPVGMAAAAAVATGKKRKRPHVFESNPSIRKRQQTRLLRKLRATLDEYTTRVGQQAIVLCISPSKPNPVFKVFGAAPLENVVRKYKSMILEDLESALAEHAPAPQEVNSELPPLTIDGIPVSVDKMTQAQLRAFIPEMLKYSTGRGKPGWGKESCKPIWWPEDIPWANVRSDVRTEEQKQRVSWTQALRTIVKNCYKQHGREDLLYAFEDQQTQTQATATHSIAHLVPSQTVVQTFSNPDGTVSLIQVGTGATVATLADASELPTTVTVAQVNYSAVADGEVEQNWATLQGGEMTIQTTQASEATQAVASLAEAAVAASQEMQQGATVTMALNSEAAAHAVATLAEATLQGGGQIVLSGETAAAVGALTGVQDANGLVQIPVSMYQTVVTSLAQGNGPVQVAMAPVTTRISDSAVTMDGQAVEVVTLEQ
# Chain of human Peroxisome Proliferator-activated Receptor alpha (PPARa), PPARA (gene 5465) (Q07869 whole entry, looked up, the tested form may be a part): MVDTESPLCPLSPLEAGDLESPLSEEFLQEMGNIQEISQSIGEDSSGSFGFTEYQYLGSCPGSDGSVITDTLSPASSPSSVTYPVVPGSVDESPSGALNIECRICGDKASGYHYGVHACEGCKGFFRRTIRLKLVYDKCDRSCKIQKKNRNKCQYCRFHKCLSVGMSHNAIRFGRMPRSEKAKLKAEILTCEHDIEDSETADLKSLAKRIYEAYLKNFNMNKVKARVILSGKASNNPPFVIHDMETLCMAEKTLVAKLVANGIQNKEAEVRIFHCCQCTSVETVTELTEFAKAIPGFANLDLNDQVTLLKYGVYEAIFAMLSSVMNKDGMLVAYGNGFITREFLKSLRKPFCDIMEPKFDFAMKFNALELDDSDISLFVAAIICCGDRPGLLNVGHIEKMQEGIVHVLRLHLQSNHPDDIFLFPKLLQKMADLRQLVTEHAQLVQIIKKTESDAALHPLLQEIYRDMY
# Chain of Hepatocyte nuclear factor 4-alpha (Homo sapiens) (P41235 whole entry, looked up, the tested form may be a part): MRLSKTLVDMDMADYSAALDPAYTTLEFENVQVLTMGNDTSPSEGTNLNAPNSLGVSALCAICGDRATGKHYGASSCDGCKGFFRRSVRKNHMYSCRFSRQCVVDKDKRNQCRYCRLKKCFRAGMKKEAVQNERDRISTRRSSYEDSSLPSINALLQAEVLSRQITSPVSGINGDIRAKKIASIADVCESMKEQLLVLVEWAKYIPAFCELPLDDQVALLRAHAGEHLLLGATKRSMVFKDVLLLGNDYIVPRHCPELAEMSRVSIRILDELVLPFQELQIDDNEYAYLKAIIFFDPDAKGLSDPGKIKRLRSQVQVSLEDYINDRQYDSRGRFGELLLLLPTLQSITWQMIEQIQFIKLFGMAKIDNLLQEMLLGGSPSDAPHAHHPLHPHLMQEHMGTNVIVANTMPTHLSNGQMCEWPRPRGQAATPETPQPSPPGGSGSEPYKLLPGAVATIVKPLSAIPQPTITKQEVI
# Chain of Transcriptional activator Myb (Homo sapiens) (P10242 whole entry, looked up): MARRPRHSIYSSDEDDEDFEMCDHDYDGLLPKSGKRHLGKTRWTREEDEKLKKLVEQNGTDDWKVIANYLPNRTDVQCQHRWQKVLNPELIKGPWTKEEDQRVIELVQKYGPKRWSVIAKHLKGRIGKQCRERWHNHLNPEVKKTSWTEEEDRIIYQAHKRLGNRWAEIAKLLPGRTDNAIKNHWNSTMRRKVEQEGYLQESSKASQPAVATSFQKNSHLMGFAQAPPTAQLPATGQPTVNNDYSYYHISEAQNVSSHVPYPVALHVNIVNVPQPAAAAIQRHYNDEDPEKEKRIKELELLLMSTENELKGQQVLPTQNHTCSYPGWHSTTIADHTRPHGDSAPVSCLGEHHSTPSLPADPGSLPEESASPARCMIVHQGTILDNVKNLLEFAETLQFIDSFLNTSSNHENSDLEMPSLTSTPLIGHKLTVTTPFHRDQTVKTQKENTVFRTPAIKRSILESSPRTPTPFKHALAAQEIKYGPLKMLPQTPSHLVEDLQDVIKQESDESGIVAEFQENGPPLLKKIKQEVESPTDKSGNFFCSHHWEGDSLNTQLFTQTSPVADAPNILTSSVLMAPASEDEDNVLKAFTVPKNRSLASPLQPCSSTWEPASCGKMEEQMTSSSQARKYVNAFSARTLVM
smiles,measurement,setting,value
COc1ccc2sc(C(=O)Nc3nnn[nH]3)c(OC(C)C)c2c1,outcome,[1],inactive
same,outcome,[2],inactive
same,outcome,[3],inactive
same,outcome,[4],inactive
same,outcome,[5],inactive
same,outcome,[6],inactive
same,AC50,[7],70.2 µM (active)
same,AC50,[8],155 µM (active)
same,AC50,[9],71.4 µM (active)
same,AC50,[10],22.5 µM (active)
same,AC50,[11],5.51 µM (active)
same,AC50,[12],23.7 µM (active)
same,AC50,[13],23.3 µM (active)
same,outcome,[14],inactive
same,outcome,[15],inactive
CCOc1cccc(-n2cc(C(=O)N3CCN(c4cc(C(=O)O)c5ccccc5c4)CC3)nc2-c2ccc(C)cc2)c1,outcome,[1],inactive
same,outcome,[2],inactive
same,AC50,[3],45 µM (active)
same,AC50,[4],22.7 µM (active)
same,outcome,[5],inactive
same,outcome,[6],inactive
same,outcome,[16],inactive
same,AC50,[7],8.42 µM (active)
same,AC50,[8],25.4 µM (active)
same,outcome,[9],inactive
same,AC50,[10],28.7 µM (active)
same,AC50,[11],13.9 µM (active)
same,AC50,[12],27.9 µM (active)
same,AC50,[13],33.1 µM (active)
same,outcome,[15],inactive
CCNc1ccccc1,outcome,[1],inactive
same,outcome,[3],inactive
same,outcome,[17],inactive
same,outcome,[4],inactive
same,outcome,[5],inactive
same,outcome,[6],inactive
same,outcome,[16],inactive
same,outcome,[7],inactive
same,outcome,[8],inactive
same,outcome,[9],inactive
same,outcome,[10],inactive
same,outcome,[11],inactive
same,outcome,[12],inactive
same,outcome,[13],inactive
same,outcome,[14],inactive
same,outcome,[15],inactive
CCCC(=O)OCC,outcome,[18],inactive
same,outcome,[3],inactive
same,outcome,[4],inactive
same,outcome,[5],inactive
same,outcome,[6],inactive
same,outcome,[7],inactive
same,outcome,[8],inactive
same,outcome,[9],inactive
same,outcome,[10],inactive
same,outcome,[11],inactive
same,outcome,[12],inactive
same,outcome,[13],inactive
CCCCCCCCCCCCCCCO,outcome,[1],inactive
same,outcome,[2],inactive
same,outcome,[4],inactive
same,outcome,[5],inactive
same,outcome,[6],inactive
same,outcome,[16],inactive
same,outcome,[7],inactive
same,outcome,[8],inactive
same,outcome,[9],inactive
same,outcome,[10],inactive
same,AC50,[11],35.6 µM (active)
same,AC50,[12],15.4 µM (active)
same,AC50,[13],36.5 µM (active)
same,outcome,[14],inactive
same,outcome,[15],inactive
C[C@](N)(Cc1ccc(O)c(O)c1)C(=O)O,outcome,[18],inactive
same,outcome,[1],inactive
same,outcome,[3],inactive
same,outcome,[4],inactive
same,outcome,[5],inactive
same,outcome,[6],inactive
same,outcome,[16],inactive
same,outcome,[7],inactive
same,outcome,[8],inactive
same,outcome,[9],inactive
same,outcome,[10],inactive
same,outcome,[11],inactive
same,outcome,[12],inactive
same,outcome,[13],inactive
same,outcome,[15],inactive
Cn1c(=O)c2c(ncn2C)n(C)c1=O,outcome,[18],inactive
same,outcome,[2],inactive
same,outcome,[3],inactive
same,outcome,[4],inactive
same,outcome,[5],inactive
same,outcome,[6],inactive
same,outcome,[7],inactive
same,outcome,[8],inactive
same,outcome,[9],inactive
same,outcome,[10],inactive
same,outcome,[11],inactive
same,outcome,[12],inactive
same,outcome,[13],inactive
